This note sets out measurements from PubChem BioAssay.

For this assay, the system named is Inhibin beta A chain (activin A). Nature of the assay: INHBA (activin A) binders on microarrays, primary screen, biochemical, small-molecule microarray, 635 nm fluorescence scan (AID 1107).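 Further: mouse activin A protein probed at 4.33 µg/mL on printed slides; score merges bound-protein fluorescence near 667 nm with spot signal-to-noise.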 To be noted: small-molecule microarray binding, higher = more signal.
On to `CO[C@H]1COC(=O)CC=C[C@H](C)[C@@H](OC)COC(=O)[C@@H](C)NC(=O)CC=C[C@@H]1C`, for which the composite z-score was determined as 1.52.

With `CCOC(=O)[C@H](Cc1ccccc1)NC(=O)OC1CC(CCC2CC(CC)=NO2)OC2(CCCC(COC(=O)NCCC(C)C)O2)C1` (some centres undefined), the composite z-score is -0.415.

In the case of `CC(C)CON=C1C[C@@H](O)[C@@H](O)[C@@H]2[C@@H]3C(=O)N(c4ccc(F)cc4F)C(=O)[C@@H]3CC[C@H]12`, the composite z-score was -0.253.

The compound `CC(C)(C)N1C(=O)[C@H]2[C@H]3[C@H](O)[C@H](O)CC(=NO[C@@H]4O[C@H](CO)[C@@H](O)[C@H](O)[C@H]4O)[C@H]3CC[C@H]2C1=O` had a composite z-score of 1.35.

As to `COC(=O)C=CCCc1coc(C=CCNC(=O)OC)n1`, the composite z-score is 1.3.

Compound `Cc1ccc(S(=O)(=O)OC[C@H]2CN3[C@H](c4ccc(Br)cc4)[C@@H](C)CC[C@H]3C(=O)O2)cc1` returned a composite z-score of 0.355.

As for `CO[C@@H]1COC(=O)[C@@H](C)NC(=O)CC=C[C@@H](C)[C@H](NS(=O)(=O)c2ccc(C)cc2)COC(=O)[C@H](C)NC(=O)CC=C[C@H]1C`, the composite z-score turned out to be 1.4.

In turn, `COC(=O)[C@H](C)NC(=O)CCC1CC(OC(=O)NCc2ccc3c(c2)OCO3)CC2(CCCC(COC(=O)NCC3CCCCC3)O2)O1` (some centres undefined) registered a composite z-score of -0.144.

For `C#CCCCON=C1C[C@@H](O)[C@@H](O)[C@@H]2[C@@H]3C(=O)N(C(C)(C)C)C(=O)[C@@H]3CC[C@H]12`, the composite z-score stood at 0.615.

For the compound `CCOC(=O)NN=C1C[C@@H](O)[C@@H](O)[C@@H]2[C@@H]3C(=O)N(C(C)(C)C)C(=O)[C@@H]3CC[C@H]12`, the composite z-score is 0.103.

Regarding `C[C@H]1COC(=O)[C@@H]2CCCN2C(=O)[C@@H](C)COC(=O)[C@H](Cc2ccccc2)NC1=O`, the composite z-score is -0.372.

The compound `CCOC(=O)NN=C1C[C@@H](O)[C@@H](O)[C@@H]2[C@@H]3C(=O)N(c4cccc(Oc5ccccc5)c4)C(=O)[C@@H]3CC[C@H]12` gave a composite z-score of 0.0233.

The compound `CCOC(=O)C1=NO[C@@]2(C=C(Br)C3(OCCCO3)[C@H]3O[C@H]32)C1` registered a composite z-score of 1.59.

With `CO[C@@H]1COC(=O)[C@H](CCSC)NC(=O)CC=C[C@@H](C)COC(=O)CCC[C@H]1C`, the composite z-score is -1.51.

`CCOC(=O)[C@H](Cc1ccccc1)NC(=O)CCC1CC(OC(=O)NCc2cccc3ccccc23)CC2(CCCC(COC(=O)NCCC(C)C)O2)O1` (some centres undefined) gave a composite z-score of 0.388.

With `CC[C@@H](c1ccccc1)n1c(=O)n2n(c1=O)[C@H]1[C@H](O)[C@@H]3O[C@@H]3C(=O)[C@H]1CC2`, the composite z-score was 0.384.

As to `CCc1cc2c(nc1CC)CCN(CCC(C)=NO[C@H](C)c1cn([C@H](CO)Cc3ccccc3)nn1)C2`, the composite z-score amounted to 1.3.

In turn, `CCOC(=O)[C@H](CC(C)C)NC(=O)CCC1CC(OC(=O)NCc2ccc3c(c2)OCO3)CC2(CCCC(COC(=O)NCC(c3ccccc3)c3ccccc3)O2)O1` (some centres undefined) yielded a composite z-score of 0.155.

In turn, `CCOC(=O)CCN1C(=O)[C@H]2[C@H]3[C@H](O)[C@H](O)CC(=NOCC(C)C)[C@H]3CC[C@H]2C1=O` gave a composite z-score of 0.617.

The compound `O=C1[C@H]2[C@H]3[C@H](O)[C@H](O)CC(=NOCc4ccccc4)[C@@H]3CC[C@H]2C(=O)N1C[C@@H]1CCCO1` yielded a composite z-score of 0.164.

Take `CCOC(=O)[C@H](CC(C)C)NC(=O)CCC1CC(OC(=O)NCc2cccc3ccccc23)CC2(CCCC(COC(=O)NCC3CCCCC3)O2)O1` (some centres undefined): the composite z-score amounted to 0.0385.

Turning to `CC(C)=CCCC(C)=CCON=C1C[C@@H](O)[C@@H](O)[C@@H]2[C@@H]3C(=O)N(c4cccc(Oc5ccccc5)c4)C(=O)[C@@H]3CC[C@@H]12`, the composite z-score amounted to 0.399.

In turn, `O=C1[C@H]2[C@H]3[C@H](O)[C@H](O)CC(=NOC[C@@H](O)COCc4ccco4)[C@H]3CC[C@H]2C(=O)N1c1ccc(F)cc1F` had a composite z-score of -0.413.

`COc1ccc(O[C@@H]2[C@H](O)CO[C@H]2C=Cc2ccccc2)cc1`: the composite z-score was 0.799.

As for `COC(=O)[C@@H]1CC[C@H](C)[C@@H](c2ccc(C)cc2)N1C(=O)c1ccc(C=NO[C@@H]2O[C@H](COC(C)=O)[C@@H](OC(C)=O)[C@H](OC(C)=O)[C@H]2OC(C)=O)cc1`, the composite z-score is -0.059.

With `CO[C@H]1COC(=O)[C@H](C)NC(=O)[C@@H](C)COC(=O)[C@H]2CCCN2C(=O)CC=C[C@H]1C`, the composite z-score was -0.252.

Consider `CC(C)=CCCC(C)=CCON=C1C[C@@H](O)[C@@H](O)[C@@H]2[C@@H]3C(=O)N(c4ccc(F)cc4F)C(=O)[C@@H]3CC[C@H]12`, for which the composite z-score is 0.342.

As to `COc1cc(O)c(C(=O)C=Cc2ccc3c(c2)OCO3)c(OC)c1`, the composite z-score is 0.551.

Take `COc1ccc(O[C@H]2C=C[C@@H](c3ccccc3)O[C@@H]2CON=C2[C@H]3CCn4c(=O)n(-c5ccccc5)c(=O)n4[C@H]3[C@H](O)[C@@H]3O[C@H]23)cc1`: the composite z-score was 0.338.
